Here are results for 97 compounds from PubChem BioAssay AID571 (The Scripps Research Institute Molecular Screening Center, 2007).

Out of some 65,000 compounds screened, about 640 (0.98%) were called active.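 Rule for the calls: active = inhibition above a set limit, the mean inhibition across every tested compound plus 3 SD (cut at about 29% in these data); inactive = the rest.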 Shown is part of a subset that was picked to be rich in actives.

The target in this assay is 5-hydroxytryptamine receptor 1E (Homo sapiens) (UniProt P28566). Nature of the assay: blockade of human serotonin 5HT1E receptor – cell-based, HTS, primary screen (AID 571).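 Note: signal is the 460 over 535 nm emission ratio of beta-lactamase substrate; 0% = agonist plus DMSO wells and 100% = wells without agonist.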 As to conditions: CHO 5-HT1E Ga15 NFAT-bla reporter, FRET, antagonist; at 6 µM; stronger effect = higher value.
Chain of 5-hydroxytryptamine receptor 1E (Homo sapiens) (P28566 whole entry, looked up): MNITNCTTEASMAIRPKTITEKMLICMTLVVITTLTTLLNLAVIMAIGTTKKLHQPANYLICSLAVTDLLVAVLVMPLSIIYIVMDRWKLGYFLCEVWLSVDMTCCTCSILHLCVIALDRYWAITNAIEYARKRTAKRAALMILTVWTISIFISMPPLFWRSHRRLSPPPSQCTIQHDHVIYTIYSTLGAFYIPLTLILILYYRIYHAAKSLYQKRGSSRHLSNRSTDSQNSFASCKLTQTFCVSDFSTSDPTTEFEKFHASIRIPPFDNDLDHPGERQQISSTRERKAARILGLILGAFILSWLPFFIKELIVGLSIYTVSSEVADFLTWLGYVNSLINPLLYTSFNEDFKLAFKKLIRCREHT
Broadly, the inhibition is the drop in the measured response relative to a control, in per cent. On to `NC(=O)C1(N2CCCCC2)CCN(C(=O)c2ccc(C#Cc3ccccc3)o2)CC1`, for which the inhibition was 2.52% (inactive).
`O=C(CN1CCN(S(=O)(=O)c2ccc(F)cc2)CC1)Nc1ccccc1F`: the inhibition was 2.85% (inactive).
Turning to `Cc1ccc(Nc2cc(=O)n(C3CCCCC3)c(=O)[nH]2)cc1C`, the inhibition was -5.13% (inactive).
For `Cc1ccc(S(=O)(=O)n2nc(OC(=O)C(C)(C)C)cc2N)cc1`, the inhibition was -1.76% (inactive).
In the case of `COC(=O)c1ccc(NCC(=O)c2ccccc2)cc1`, the inhibition was -2.89% (inactive).
As to `Cc1cccc(-n2nc3c(c2NC(=O)c2ccc(Br)o2)CSC3)c1C`, the inhibition is -0.62% (inactive).
As to `Cc1cc(NCc2ccco2)n2c(nc3ccccc32)c1C#N`, the inhibition is 11.1% (inactive).
Take `CCC1(C)Cc2c(sc3nc4n(c(=O)c23)CCCS4)CO1` (configuration not stated): the inhibition is 7.47% (inactive).
Turning to `COc1cc2c(cc1OC)C(c1ccc(C)o1)CC(=O)N2` (configuration not stated), the inhibition was 11.3% (inactive).
On to `CC1CCCC(NC(=O)CSc2nccn2C)C1C` (configuration not stated), for which the inhibition was 2.04% (inactive).
As for `C/C(CC(O)(/C=N/O)c1ccccc1)=N\O` (configuration not stated), the figure is 1.85% (inactive); as for `COc1cc(NS(=O)(=O)c2ccccc2)ccc1-n1nc(C)cc1C`, -6.22% (inactive); as for `CC[C@H]1CN2CCc3cc(OC)c(OC)cc3[C@@H]2C[C@@H]1C[C@H]1NCCc2cc(OC)c(OC)cc21`, 92.4% (active).
Take `Cn1cccc1Cc1nnc(SCC(=O)NCc2ccc3c(c2)OCO3)n1CCc1ccccc1`: the inhibition was -2.19% (inactive).
With `COc1ccc(-c2cc(C(F)(F)F)nc(S(C)(=O)=O)n2)cc1OC` the figure was 70.8% (active); with `FC(F)Oc1ccccc1C1CC(c2ccc(Br)s2)Nc2ncnn21` (configuration not stated), 12% (inactive).
In the case of `CC(C)OCCCNc1ncnc2c1[nH]c1ccc(F)cc12`, the inhibition was 35% (active).
Turning to `C=CCN(CC=C)C(=O)CN1C(=O)c2ccccc2C1=O`, the inhibition was 1.46% (inactive).
On to `COc1cccc(NC(=O)Cn2cnc3sc(C)c(S(=O)(=O)N4CCN(C)CC4)c3c2=O)c1`, for which the inhibition was -6.2% (inactive).
With `CCSc1nc(C)nc2c1oc1ccccc12`, the inhibition was 10.3% (inactive).
As to `COc1ccc(Nc2oc(-c3ccccc3Cl)nc2C#N)cc1`, the inhibition was 75% (active).
Take `N#Cc1nc(-c2ccc(OCc3ccccc3)cc2)oc1NCCCN1CCOCC1`: the inhibition is 0.01% (inactive).
Take `COC(=O)c1ccc(NC(=O)CSc2nnc(-c3ccncc3)n2C)cc1`: the inhibition is -4.91% (inactive).
As for `Cc1c(C(=O)NCCN2CCOCC2)sc2nc(-c3ccc(F)cc3)cn12`, the figure is -2.05% (inactive).
Turning to `O=C(Nn1cc(C(=O)N2CCN(c3ccccc3F)CC2)c2ccccc2c1=O)c1cnccn1`, the inhibition is 3.04% (inactive).
Turning to `CCC(C)NC(=O)N[C@@H](CCSC)C(=O)O` (some centres not stated), the inhibition is -2.48% (inactive).
With `Cc1ccc(SCc2cc(=O)[nH]c(N3CCCCC3)n2)cc1`, the inhibition is 2.38% (inactive).
As for `CC1(C)Cc2c(C#N)c(SCc3nc4ccccc4[nH]3)nc(N3CCOCC3)c2CO1`, the inhibition is 28.9% (active).
For the compound `O=C(Nc1ccccc1N1CCCCC1)c1cccc(F)c1`, the inhibition was -0.39% (inactive).
As for `O=S(=O)(NCc1ccccn1)c1ccc(F)cc1`, the inhibition is 0.49% (inactive).
Regarding `O=C(NCc1ccco1)c1cccn2c(=O)c3cc(Br)ccc3nc12`, the inhibition is 11.4% (inactive).
With `Cc1noc(C)c1S(=O)(=O)NCCc1ccc(S(N)(=O)=O)cc1`, the inhibition was -6.61% (inactive).
Turning to `CCCCOC(=O)c1ccc(N2C(=O)CC(N3CCN(C/C=C/c4ccccc4)CC3)C2=O)cc1` (configuration not stated), the inhibition was -8.79% (inactive).
For `Nc1nonc1-c1nc2ccccc2n1Cc1ccc(F)cc1`, the inhibition is 8.52% (inactive).
On to `COc1ccc(OC)c(N=Cc2c(O)[nH]c3ccccc23)c1`, for which the inhibition is 39.8% (active).
With `NC(=O)CSc1oc(-c2cccs2)nc1S(=O)(=O)c1ccccc1` the figure was 1.39% (inactive).
On to `CN1CCN(Cc2nc3c(c(=O)n(C)c(=O)n3C)n2Cc2cccc3ccccc23)CC1`, for which the inhibition was 1.52% (inactive).
For `COc1cc(OC)c(C(=O)Nc2ccc(N(C)C)cc2)cc1OC`, the inhibition is -7.5% (inactive).
For `CCOc1ccccc1NC(=O)C1CCC(CNc2c(N3CCOCC3)c(=O)c2=O)CC1` (configuration not stated), the inhibition is -7.97% (inactive).
Regarding `CCOc1ccccc1C1CC(c2ccc(Cl)cc2)Nc2nc(N)nn21` (configuration not stated), the inhibition was 4.62% (inactive).
On to `COC(=O)c1ccc(CSc2ccccc2C)o1`, for which the inhibition is 1.46% (inactive).
Consider `COCCNC(=O)CN(C(=O)CCC(=O)Nc1cc(C)on1)c1ccc(C)cc1C`, for which the inhibition is -0.23% (inactive).
As for `Cc1cc(C(=O)OCC(=O)c2c(N)n(C)c(=O)n(C)c2=O)c(C)o1`, the inhibition was -2.61% (inactive).
With `COc1ccc(-c2ccc(Nc3ccc(S(=O)(=O)N4CCCC4)cc3)nn2)cc1OC`, the inhibition is 20.8% (inactive).
As for `COc1ccc(CCn2c(NCCCN3CCOCC3)nc3c2c(=O)[nH]c(=O)n3C)cc1`, the inhibition is -6.49% (inactive).
As to `Fc1ccc2[nH]c3c(N4CCSCC4)ncnc3c2c1`, the inhibition is 54.9% (active).
Regarding `COc1ccc(C)c(Cn2c(-c3nonc3N)nc3ccccc32)c1`, the inhibition was 33.6% (active).
Regarding `CCSC1=C(C#N)C(=O)n2c1cc1c2CCCC1`, the inhibition is -0.37% (inactive).
Turning to `O=C(CSc1nnc(-c2cccnc2)n1Cc1ccco1)c1ccc(Cl)cc1`, the inhibition is 11% (inactive).
`Cn1cnc2c1c(=O)n(Cc1c(Cl)cccc1Cl)c(=O)n2C`: the inhibition is 5.12% (inactive).
`Nc1ccc(SCCN2C(=O)c3ccccc3C2=O)cc1`: the inhibition is -1.04% (inactive).
As for `CCOC(=O)c1c(C)oc2ccc(OCC(=O)N(CC)CC)cc12`, the inhibition was -6.18% (inactive).
Consider `COc1ccc(S(=O)(=O)N(C)CC(=O)Nc2ccc3c(c2)OCCO3)cc1OC`, for which the inhibition is 10.4% (inactive).
Turning to `CN1CCCC(OC(=O)COc2ccc(Br)cc2)C1` (configuration not stated), the inhibition is -15.4% (inactive).
Regarding `CCN1CCN(C(=O)c2ccccc2N(C)S(=O)(=O)c2ccc(C)cc2)CC1`, the inhibition is -11.1% (inactive).
In the case of `COc1ccc(CCNS(=O)(=O)c2ccc(C(=O)NCc3ccco3)cc2)cc1OC`, the inhibition is -13.4% (inactive).
As for `O=C(Cn1c(=S)nc2ccccn21)N1CCc2ccccc2C1`, the inhibition was -1.67% (inactive).
Consider `O=S(N1CCCCCC1)C12CC3CC(CC(C3)C1)C2` (configuration not stated), for which the inhibition is -12.6% (inactive).
As for `CCOC(=O)c1ccc(-c2ccc(C(=O)Nc3cccnc3)o2)cc1`, the figure is 10.9% (inactive).
Take `C[C@H](NC(=O)OC(C)(C)C)c1nnc(SCC(N)=O)o1`: the inhibition is -6.77% (inactive).
With `CCOC(=O)c1cc(-c2nnc(-c3cc(OC)c(OC)c(OC)c3)o2)c(C)nc1C`, the inhibition is -9.6% (inactive).
For `CN(C)CCCNC(=O)c1ccc2[nH]c3ccccc3c2c1`, the inhibition was -3.46% (inactive).
Consider `CC[C@]1(O)C[C@@H]2CN(CCc3c([nH]c4ccccc34)[C@@](C(=O)OC)(c3cc4c(cc3OC)N(C)[C@H]3[C@@](O)(C(=O)OC)[C@H](OC(C)=O)[C@]5(CC)C=CCN6CC[C@]43[C@@H]65)C2)C1`, for which the inhibition was 73.5% (active).
`O=C1c2ccccc2-c2ncnc3c(N4CCOCC4)cc(N4CCOCC4)c1c23`: the inhibition is 38.7% (active).
With `CCCCNC(=O)CSc1nccn1Cc1ccccc1`, the inhibition is 3.33% (inactive).
Consider `COCCN1Cc2cccc(C(=O)Nc3ccccc3OC)c2C1=O`, for which the inhibition was 8.66% (inactive).
For `Cc1cc(Nc2cccc(F)c2)n2ncnc2n1`, the inhibition is -1.52% (inactive).
As for `O=C(Nc1cc(C(F)(F)F)ccc1Cl)c1cc(C2CC2)on1`, the figure is -9.73% (inactive); as for `N=c1n(Cc2ccc(Cl)cc2)c2ccccc2n1CC(O)c1ccco1` (configuration not stated), -1.68% (inactive).
As to `CCCCC(=O)Nc1ccc2c(c1)OCCO2`, the inhibition is -10.5% (inactive).
Take `O=C(Cn1nnc2ccccc2c1=O)Nc1cc(C(F)(F)F)ccc1N1CCOCC1`: the inhibition is 5.96% (inactive).
As to `Cc1ccc(-n2nc(-c3ccco3)cc2C(=O)NCc2cccnc2)cc1`, the inhibition was 30.4% (active).
As for `COc1cc(-c2nnc(Cn3cc(C(F)(F)F)ccc3=O)o2)cc(OC)c1OC`, the inhibition was 29% (active).
As for `Cc1noc(C)c1S(=O)(=O)N1CCCC(C(=O)Nc2nccs2)C1` (configuration not stated), the inhibition is 6.69% (inactive).
In the case of `O=C(CNS(=O)(=O)c1cccc(C(F)(F)F)c1)Nc1ccccc1F`, the inhibition is -3.72% (inactive).
As for `CCOC(=O)c1cnc(-n2nc(C)cc2C)nc1Nc1cccc(C(C)=O)c1`, the figure is -0.9% (inactive); as for `CC1CC(C)CN(CC(=O)Nc2ccc(S(N)(=O)=O)cc2)C1` (configuration not stated), -5.33% (inactive).
`CCOC(=O)N1CCC(NC(=O)CN2C(=O)COc3ccc(C(C)(C)C)cc32)CC1`: the inhibition is -7.21% (inactive).
For the compound `COc1ccccc1N(C(=O)Cn1nnc2ccccc21)C(C(=O)NCc1ccco1)c1ccc(C)o1` (configuration not stated), the inhibition was 12.3% (inactive).
Consider `O=C(CNC(=O)c1ccc(Cl)cc1Cl)NCC(=O)Nc1ccccc1N1CCOCC1`, for which the inhibition is 5.85% (inactive).
`C=CCn1c(COc2ccccc2C)nnc1SCC(=O)O`: the inhibition was 10.3% (inactive).
On to `COC(=O)c1ccccc1NC(=O)Cn1nc(C(F)(F)F)c2c1CCC2`, for which the inhibition is -3.25% (inactive).
For `COc1ccc(C)cc1S(=O)(=O)NC1CCCCC1`, the inhibition is -3.9% (inactive).
Take `CC(=O)c1ccc(Oc2cc(C)nc(-n3nc(C)cc3C)n2)cc1`: the inhibition was 78.3% (active).
Take `Cc1ccc(NC(=O)N2CCC(C(=O)NCc3ccc(F)cc3)CC2)cc1`: the inhibition is -1.42% (inactive).
With `Cc1nnc(SCc2cc(=O)[nH]c(N3CCN(Cc4ccccc4)CC3)n2)s1` the figure was -7.09% (inactive); with `CCOc1cc(C(=O)N2CCc3cc(OC)c(OC)cc3C2)ccc1OC(F)F`, 90.1% (active).
Turning to `COc1ccc2[nH]c3c(=O)n(Cc4ccco4)cnc3c2c1`, the inhibition was 9.2% (inactive).
`O=S(=O)(c1ccccc1)N(CC(O)CN1CCCCC1)c1ccccc1` (configuration not stated): the inhibition is -17.2% (inactive).
Regarding `CCSC(C)CC1C/C(=N/O)c2c(C)noc2C1` (configuration not stated), the inhibition is 21.4% (inactive).
Turning to `Cc1nc2cc(-c3ccc(F)cc3)nn2c(N2CCOCC2)c1C`, the inhibition was -1.31% (inactive).
For `COCC(C)n1c(SCc2ccc(C(=O)OC)o2)nc2ccccc2c1=O` (configuration not stated), the inhibition is 24.9% (inactive).
Consider `COc1cccc(C(=O)Nc2c3c(nn2-c2cccc(C)c2C)CS(=O)(=O)C3)c1OC`, for which the inhibition was 29.9% (active).
As for `CCn1c2c(c3ccc(OC)cc31)CCCC2=O`, the inhibition was 4.52% (inactive).
Take `CC1(C)Oc2ccc3ccc(=O)oc3c2/C(=C/NCCO)C1=O`: the inhibition is -8.4% (inactive).
With `CCOC(=O)N1CCN(S(=O)(=O)c2ccc(C(=O)Nc3ccc(F)cc3F)cc2)CC1` the figure was 38.3% (active); with `Cc1cccc(-n2c(O)c(C=Nc3ccccc3N)c(=O)[nH]c2=O)c1`, -5.35% (inactive).
